Autofluor counter = flagged as autofluorescent in microsphere protease counterscreen | compound autofluorescence counterscreen, microsphere flow cytometry; hits give high values | hit rate 3.1% among 360,000 | fluorescence intensity (test concentration not listed); in the data active = fluorescence intensity above about 16000; inconclusive = no clear call, values can overlap the other calls
BoNT-A LC inh2 = inhibitors of Botulinum neurotoxin A light chain protease. multiplex microsphere protease substrate cleavage, flow cytometry. inhibition, % at 10 µM. hit rate 0.17% among 360,000. AID 588499; also: plate controls were buffer without enzyme for full effect and enzyme alone for no effect
Anthrax LF inh2 = inhibitors of Bacillus anthracis lethal factor protease; AID 588501; inhibition, % at 10 µM; multiplex microsphere protease cleavage assay, LF; P15917; hit rate 0.12% among 360,000; also: plate controls were buffer without enzyme for full effect and enzyme alone for no effect
BoNT-F LC inh = blocks Botulinum neurotoxin F light chain protease | Multiplex microsphere protease cleavage assay, flow cytometry | inhibition, % at 10 µM | hit rate 0.22% among 360,000; in the data active = inhibition above about 35%, passing the limit was not always enough; inconclusive = no clear call, values can overlap the other calls; also: plate controls were buffer without enzyme for full effect and enzyme alone for no effect
Vc quorum ag = induces V. cholerae light production without autoinducers; V. cholerae BH1578 lux reporter, luminescence, 6 h; activation, % at 18.7 µM; hit rate 0.16% among 350,000; in the data active = activation mostly above about 9.7%, no sharp cut-off; inconclusive = no clear call, values can overlap the other calls; inactive = mostly below about 3.7%
MazEF act = MazEF (E. coli) toxin RNase activation; P0AE70; activation, % at 20 µM; hit rate 0.32% among 350,000; FAM/BHQ RNA-DNA oligo cleavage fluorescence, 5 h; in the data active = activation above about 50%
* marks the source's active call; other numbers are inactive results; i = inactive; ? = inconclusive; · = not tested or not shown; + = active, no number. This is a sample that favours compounds with a hit; in the whole collection about 3.9% have one here. Rule as the data show it, unless noted: active = inhibition above about 30%; inconclusive = no clear call, values can overlap the other calls; inactive = below that.

SMILES	Autofluor counter	BoNT-A LC inh2	Anthrax LF inh2	BoNT-F LC inh	Vc quorum ag	MazEF act
O=C(CNC(=O)c1ccc(Br)cc1)NCCc1nc2ccccc2[nH]1	19972*	-1.3	-0.3	-1.9	1.7	5.9
O=C(O)CNC(=O)c1ccc(S(=O)(=O)N2CCOCC2)cc1	20309*	1.1	1.2	1.5	-0.2	3.0
CCOC(=O)NCc1ccc2[nH]c(C)cc2c1	3699	25.1	16.2	-19.6	-0.4	1.3
O=C(c1ccc(S(=O)(=O)c2ccc(Cl)cc2)cc1)N1CCOCC1	4005	-2.1	4.5	-7.3	-0.5	7.7
CCOc1ccccc1NC(=O)CN(c1cc(C)cc(C)c1)S(=O)(=O)c1c(C)noc1C	5010	-0.5	-1.6	-2.0	-0.2	15.3
CCN(CC)C1=CC2=CC(=C(C#N)C#N)CCC2CC1 (stereo not given)	39639*	-7.6	24.1	61.8*	1.6	·
c1ccc(-c2nnnn2-c2ccccc2)cc1	4056	-1.7	-2.9	-2.9	i	3.8
C(=N\n1cnnc1)/c1ccccn1	10185	-0.7	2.9	-2.1	-0.4	5.7
Cn1nnnc1NCc1ccc(Cl)cc1	3366	-0.5	-1.6	0.3	·	10.1
C=CCNC(=O)c1ccc2nc(-c3ccccc3)c(-c3ccccc3)nc2c1	3442	1.8	1.3	-13.9	-3.7	4.9
COCCCn1c(SCC(=O)N2CCCC(C)C2)nnc1-c1ccco1 (stereo not given)	21046*	-3.4	1.9	0.7	-0.2	-6.6
CCN1CCCC1CNC(=O)c1cc2c(OC)c(OC)c(OC)cc2[nH]1 (stereo not given)	4265	-0.7	4.6	-23.2	-15.4	-3.8
CCCCOCCCNC(=O)N[C@H](C(=O)O)C(C)CC (stereo not given in full)	4597	-1.0	-2.1	-5.0	-0.6	6.5
CCOC(=O)N1CCN(C(=O)c2oc3ccc(S(=O)(=O)N4CCCCC4)cc3c2C)CC1	18639*	4.5	-9.6	6.8	-0.3	3.2
S=C(NCc1cccs1)Nc1cccc(Cl)c1	18567*	-10.8	-5.6	-14.3	i	-4.8
CN(C)CCO/N=C(\c1ccc(Br)cc1)c1cccnc1	21777*	-81.9	-50.1	?	0.2	-12.1
Cc1ccccc1OCCN=Cc1c(O)n(C)c(=O)n(C)c1=O	22922*	1.7	1.1	2.8	-0.9	1.0
O=C(CSCCc1ccccn1)Nc1ccc(Br)cn1	23013*	0.0	0.1	-1.2	-2.2	3.1
CCc1ccc(NC(=S)N(CCOC)C2CCN(C(C)=O)CC2)cc1	3400	-1.3	26.2	39.9*	0.6	1.0
Cc1cc(SCC(=O)N/N=C/c2cccnc2)nc2c(C)cccc12	4328	0.1	-3.8	-1.2	i	-30.9
Cc1ccc(OCC(=O)N2N=C(C(F)(F)F)CC2(O)C(C)(C)C)cc1C (stereo not given)	19845*	1.6	-7.1	-0.8	i	6.3
C=CCNC(=S)NNC(=O)c1cccn(Cc2cccc(Cl)c2)c1=O	24135*	-2.1	-1.4	-3.1	3.5	5.7
CC(NC(=O)C1CCN(C(=O)c2ccc(F)cc2)CC1)c1ccc(S(N)(=O)=O)cc1 (stereo not given)	4025	0.0	1.0	7.5	-0.1	-1.7
CCOC(=O)/C(C#N)=C1\Nc2ccccc2N=C1N(CC(C)C)CC(C)C	9201	37.5*	27.1	30.0	5.9	-46.6
CS(=O)(=O)N(CC(=O)Nc1ccccc1F)C1CCCCC1	4258	-1.6	0.0	-12.8	-2.3	7.1
SMILES	Autofluor counter	BoNT-A LC inh2	Anthrax LF inh2	BoNT-F LC inh	Vc quorum ag	MazEF act
COc1ccc(OC)c(C2C(C#N)=C(N)Oc3cc(N)ccc32)c1 (stereo not given)	6142	0.9	5.6	-7.8	-1.2	4.2
COc1ccccc1NC(=O)CNC(=O)c1ccccc1C	24190*	-2.7	-0.7	-3.6	-0.2	-2.1
C[C@H](NC(=O)N1CCn2c1nc1ccccc12)C(=O)NCc1ccc(F)cc1	4849	2.9	-2.5	14.8	i	4.0
Cc1cc(SCC(=O)c2cccs2)nc2c(C)cccc12	16902*	-3.1	-9.0	-0.7	i	-11.0
COc1cc2c(cc1NC(=O)CSc1ccccn1)oc1ccccc12	20567*	?	-2.9	-3.4	i	-7.9
CN(C)c1ccc(C(C(=O)NC2CCCC2)N(C(=O)c2csnn2)C2CC2)cc1 (stereo not given)	3963	-4.3	-3.9	-27.3	i	11.0
O=C(Nc1ccc2c(c1)OCCO2)C1CCN(c2nnnn2-c2ccccc2)CC1	16234*	0.7	0.9	2.8	1.3	-3.1
O=C(CCCOc1ccc(Cl)cc1Cl)N1CCN(c2ccccn2)CC1	16837*	-2.7	-4.9	-3.3	i	-2.3
CCNC(=O)CC1SC(=Nc2ccc(Cl)cc2)N(CC)C1=O (stereo not given)	2040	-0.1	-1.4	-0.7	-0.5	2.5
CCCN1C(=O)CN(C2CCCCCC2)C(=O)C1c1ccc(C)cc1 (stereo not given)	23066*	-1.2	1.7	-1.5	i	-6.1
CCOc1cc(NC(=O)c2ccco2)c(OCC)cc1NC(=O)Cc1ccc(OC)c(OC)c1	20919*	2.7	-10.2	5.1	i	-5.0
Cn1cccc1/C=N\NC(=O)Cc1ccc(Br)c2ccccc12	2220	0.0	-0.7	4.1	·	2.5
Cc1ccc(C)c(-n2nnnc2SCC(=O)NCCC2=CCCCC2)c1	16990*	-0.5	-2.1	-2.3	i	-3.4
CCOc1c(Br)cc(C(N)=O)cc1OC	3592	-0.8	-3.4	-13.1	-0.2	5.7
O=C(CN1C(=O)c2ccccc2C1=O)Nc1sc2c(c1C(=O)NCC1CCCO1)CCC2 (stereo not given)	22614*	-0.5	0.2	-0.7	-0.1	-0.1
O=C1NC(=O)/C(=C/c2ccc(-c3cccc([N+](=O)[O-])c3)o2)S1	·	·	·	·	i	9.2
CNc1c([N+](=O)[O-])cnn1-c1ccc(Cl)cc1Cl	18639*	-4.8	-3.1	-9.5	-11.4	8.4
O=C(COC(=O)c1cccs1)NCC1CCCO1 (stereo not given)	3337	0.0	4.4	1.6	i	5.5
COc1ccccc1N(C(=O)c1snc(C(N)=O)c1N)C(C(=O)NCCC(C)C)c1ccco1 (stereo not given)	18096*	3.6	-1.5	4.6	i	-24.8
COc1ccc(C(=O)N2CCN(S(=O)(=O)c3ccc(Cl)cc3)CC2)cc1OC	21574*	4.0	3.8	7.9	-6.2	-1.5
CON/C=C(\C=Nc1ccc(C(F)(F)F)cc1)c1ncc(C(F)(F)F)cc1Cl	5846	0.0	-1.1	-2.8	-0.3	5.2

Compound activity deposited in PubChem by several laboratories.
